Experimental data from PubChem BioAssay AID1566 (Sanford-Burnham Center for Chemical Genomics, 2009).
The whole screen tested about 290,000 compounds, of which about 1,800 (0.62%) were called active. The entries come from a sample that favours actives as a whole. Unmarked numbers belong to inactive results. Rule as the data show it: active = inhibition above about 50%; inactive = the rest.

assay: NOD2 signaling inhibitors, cell-based, luminescence, uHTS, HEK293 (AID 1566); conditions: HEK293 NOD2/NF-kB luciferase reporter, at 4 µM, stronger effect = higher value

For `Cc1nnc(SCc2nnc(-c3ccc(Cl)cc3)o2)n1-c1ccccc1`, which inhibition is on record?
The inhibition was -2.6%.

With `CC1C(=O)N(Cc2ccccc2)c2ccccc2N1C(=O)c1ccccc1` (stereo unspecified) as the compound, how does the inhibition read?
The inhibition was 13.9%.

With `Cc1noc(C)c1COC(=O)COc1cccc2c1OC(C)(C)C2` as the compound, how does the inhibition read?
The inhibition was 6.1%.

With `COc1ccc(-c2cnn3cc(-c4cccc(Cl)c4)cnc23)cc1` as the compound, how does the inhibition read?
Its inhibition is -3.7%.

Which inhibition does the source give for `CCOC(=O)c1ccc(CC(=O)c2ccc(O)c(O)c2O)o1` here?
Its inhibition is 8.3%.

With `CCSc1nsc(NC(=O)Nc2ccccc2F)n1` as the compound, how does the inhibition read?
Its inhibition is -32.2%.

For `COc1ccc(N(CC(=O)NC(C)(C)C)C(=O)CCC(=O)Nc2nccs2)cc1`, which inhibition is on record?
Its inhibition is 5.1%.

With `Cc1nn(C)c(C)c1CCC(=O)N1CCCC(C(=O)c2cccc(OC(C)C)c2)C1` (stereo unspecified) as the compound, how does the inhibition read?
The inhibition was 14.2%.

Which inhibition does the source give for `O=[N+]([O-])c1cc(Cc2ccccc2)cc(C=Nc2ccc(N3CCOCC3)cc2)c1O` here?
Its inhibition is 11.1%.

For `Cc1ccc(C(=O)O/N=C(/c2nonc2N)N(C)C)cc1`, which inhibition is on record?
The inhibition was 12.2%.

With `Cn1c(=O)c2c(-c3ccc(OC(F)F)cc3)cc(-c3ccccc3)nc2n(C)c1=O` as the compound, how does the inhibition read?
Its inhibition is -4.7%.

Which inhibition does the source give for `CC(=C/c1ccccc1)/C=N/Nc1nc(N2CCOCC2)nc(N2CCOCC2)n1` here?
Its inhibition is -9.3%.

Which inhibition does the source give for `CCCc1cc(=O)n2nc(N3CCC(C(=O)N4CCN(c5ccc(OC)cc5)CC4)CC3)sc2n1` here?
The inhibition was 62.2% (active).

Which inhibition does the source give for `CN1C(=O)C2(C(C#N)=C(N)N(c3cc(Cl)cc(Cl)c3)C3=C2C(=O)CCC3)c2ccccc21` (stereo unspecified) here?
The inhibition was 53% (active).

Which inhibition does the source give for `O=C(N/N=C/c1ccccc1O)C1CC(=O)N(c2ccc(Cl)cc2)C1` (stereo unspecified) here?
The inhibition was 47.3%.

For `Cc1cc(CNC(=O)c2cccc([N+](=O)[O-])c2C)c2ccccc2n1`, which inhibition is on record?
The inhibition was 31.5%.

For `Cc1sc(NC(=O)CCC(=O)O)c(C(N)=O)c1-c1ccccc1`, which inhibition is on record?
The inhibition was -3.9%.

Which inhibition does the source give for `N/C(=N\c1nc(CSc2ccc(Cl)cc2)cc(=O)[nH]1)Nc1ccccc1C(F)(F)F` here?
The inhibition was 2.8%.

Which inhibition does the source give for `Cc1noc(C)c1C(=O)N1CCC2(CC1)Oc1ccc(F)cc1C(=O)C21CC(c2ccc(Cl)cc2)=NO1` (stereo unspecified) here?
Its inhibition is 13%.

With `O=C(NCCn1ccc2ccccc21)c1ccc(S(=O)(=O)N2CCCCC2)cc1` as the compound, how does the inhibition read?
Its inhibition is -4.3%.

For `CC(=O)c1c(C)[nH]c(C(=O)OCC(=O)Nc2ccc(Cl)cc2[N+](=O)[O-])c1C`, which inhibition is on record?
The inhibition was 51% (active).

Which inhibition does the source give for `COC(=O)CSc1nnc(CNC(=O)c2ccc(S(=O)(=O)N3CCCCC3)cc2)n1C` here?
Its inhibition is 12.8%.

For `Cc1nc2cc(-c3ccccc3)sc2c(=O)n1N`, which inhibition is on record?
Its inhibition is 54.8% (active).

Which inhibition does the source give for `Cc1ccccc1NC(=S)NNc1ncc(C(F)(F)F)cc1Cl` here?
Its inhibition is 4.9%.

Which inhibition does the source give for `O=C(/C=C\Nc1ccc2c(c1)OCO2)c1ccccn1` here?
The inhibition was 33.4%.

Which inhibition does the source give for `CCOc1ccc(S(=O)(=O)Nc2ccc(C(=O)NCC(c3ccccc3)N(C)C)cc2)cc1` (stereo unspecified) here?
Its inhibition is 7.3%.

For `CCOc1ccc(-n2c(N)c(-c3nc4ccccc4[nH]3)sc2=S)cc1`, which inhibition is on record?
The inhibition was 9.9%.

With `O=C(NC1=C(NC2CCS(=O)(=O)C2)C(=O)c2ccccc2C1=O)c1ccccc1` (stereo unspecified) as the compound, how does the inhibition read?
The inhibition was 73.2% (active).

For `C=CCc1cccc2cc(C(=O)Nc3cccc(C(=O)O)c3)c(=O)oc12`, which inhibition is on record?
Its inhibition is -0.7%.

With `COc1ccc(N(CC(=O)N/N=C/c2ccc3c(c2)OCO3)S(=O)(=O)c2ccc(NC(C)=O)cc2)cc1` as the compound, how does the inhibition read?
The inhibition was -7.5%.

For `Cc1ccc(-c2csc(N3CCN(CCCn4c(C(F)(F)F)nc5ccccc54)CC3)n2)cc1`, which inhibition is on record?
The inhibition was 19.9%.

Which inhibition does the source give for `Cc1cc(C(=O)CN2CCCCC2)c(C)n1-c1ccc(F)cc1` here?
Its inhibition is -23.5%.

With `O=S(=O)(c1ccccc1)N1CCN(c2cc(-c3ccccc3)nc3ncnn23)CC1` as the compound, how does the inhibition read?
The inhibition was 43.4%.

For `COc1ccc(-n2c(=S)[nH]c3cc(C(=O)Nc4cccc(C)c4)ccc3c2=O)cc1`, which inhibition is on record?
Its inhibition is -42%.

For `CCOc1ccccc1-c1cc(C(=O)N/N=C/c2ccc(O)c(OC)c2)c2ccccc2n1`, which inhibition is on record?
The inhibition was -16.4%.

For `Cc1cc(N2CCN(c3nc(-c4ccccc4)cs3)CC2)c2ccccc2n1`, which inhibition is on record?
Its inhibition is 26.2%.

For `CCCc1cc(=O)oc2cc(OCC(=O)NCc3ccccn3)ccc12`, which inhibition is on record?
Its inhibition is 8.8%.

For `C=CCn1c(-c2cccn(Cc3ccc(Cl)cc3)c2=O)n[nH]c1=S`, which inhibition is on record?
Its inhibition is 50.3% (active).

With `Nc1cc(=O)[nH]c(SCc2ccccc2Cl)n1` as the compound, how does the inhibition read?
Its inhibition is 23.4%.

With `O=C1NCC(CN(c2ccccc2)c2ccccc2)O1` (stereo unspecified) as the compound, how does the inhibition read?
The inhibition was 14.1%.

With `O=C(CCn1cccc1)NCc1ccc(Cl)cc1` as the compound, how does the inhibition read?
The inhibition was 5.1%.

Which inhibition does the source give for `COc1cc(OC)c(OC)cc1/C=C1\CCC(C2CCCC2)C1=O` (stereo unspecified) here?
Its inhibition is 27%.

For `O=C(/C=C/c1ccccc1)NC(=S)NNC(=O)c1cnccn1`, which inhibition is on record?
The inhibition was 20.5%.

With `Cc1nn(-c2ccccc2Cl)c(Cl)c1/C=N/Nc1nc2ccccc2s1` as the compound, how does the inhibition read?
The inhibition was 78.1% (active).

With `O=C(c1cc(Cl)nc2ccccc12)N(Cc1nnc(-c2ccccc2Cl)o1)C1CC1` as the compound, how does the inhibition read?
The inhibition was 14.2%.

With `Cc1csc(NC(=O)CSc2nnc(NC(=O)COc3ccc(Cl)cc3)s2)n1` as the compound, how does the inhibition read?
The inhibition was -17.3%.

Which inhibition does the source give for `C/C(CC(=O)Nc1ccc(Cl)c(Cl)c1)=N\NC(N)=S` here?
The inhibition was -15.1%.

With `CCN1CCN(CCC(=O)Nc2ccc(F)c(F)c2)CC1` as the compound, how does the inhibition read?
Its inhibition is 1.5%.

Which inhibition does the source give for `COc1ccc(CN(C)S(=O)(=O)c2nnc(NC(=O)c3cccc(OC)c3)s2)cc1` here?
Its inhibition is 29.7%.

For `CC(=O)Nc1cccc(S(=O)(=O)N2CCCCCC2)c1`, which inhibition is on record?
The inhibition was 2.3%.

With `COc1ccc(S(=O)(=O)N(CC(=O)N2CCN(C)CC2)c2ccc(C)cc2)cc1Br` as the compound, how does the inhibition read?
The inhibition was -9.5%.

For `COCCNC(=O)c1cc2cc3ccc(OC)cc3nc2o1`, which inhibition is on record?
The inhibition was 11.5%.

For `Cc1cc(NC(=O)CSc2ccc3nnc(-c4ccc(Cl)cc4)n3n2)no1`, which inhibition is on record?
Its inhibition is 5.8%.

With `COc1ccc(CN(Cc2nc3ccccc3c(=O)[nH]2)C(=O)c2ccco2)cc1` as the compound, how does the inhibition read?
The inhibition was 6.4%.

With `O=C(c1cc(-c2cccc(Cl)c2)on1)N1CCCCCC1` as the compound, how does the inhibition read?
Its inhibition is -44.3%.

With `CC(=O)NC1=C(NC2CCS(=O)(=O)C2)C(=O)c2ccccc2C1=O` (stereo unspecified) as the compound, how does the inhibition read?
The inhibition was 5.3%.

With `CC(CC(=O)Nc1nncs1)c1ccccc1` (stereo unspecified) as the compound, how does the inhibition read?
Its inhibition is 20.2%.

For `O=C(CC(Nc1ccc(Cl)cc1Cl)C(=O)O)c1ccccc1` (stereo unspecified), which inhibition is on record?
The inhibition was 61.2% (active).

For `CN1C(=O)/C(=C/c2ccc(OCc3ccc(C(=O)O)cc3)c(Cl)c2)NC1=S`, which inhibition is on record?
Its inhibition is 33.9%.

For `COc1cccc(OC)c1C(=O)Nc1ccc(N2CCN(C(=O)c3ccco3)CC2)cc1`, which inhibition is on record?
The inhibition was 0.8%.

With `Cc1cc(C)c2c(N)c(C(=O)NN)sc2n1` as the compound, how does the inhibition read?
The inhibition was 0.7%.

With `Cc1occc1-c1nnc(SCC(=O)NCC2CCCO2)n1C` (stereo unspecified) as the compound, how does the inhibition read?
Its inhibition is 8.4%.

Which inhibition does the source give for `CCCCc1c(C)nc2ccc(Br)cc2c1SCCC#N` here?
Its inhibition is 18%.

Which inhibition does the source give for `Cc1sc2ncnc(NC3CCN(Cc4ccccc4)CC3)c2c1C` here?
Its inhibition is 36.9%.

With `Cc1cc(C(=O)COC(=O)c2ccccc2NCCO)c(C)n1CC1CCCO1` (stereo unspecified) as the compound, how does the inhibition read?
The inhibition was -4.6%.

With `COc1ccc(NC(=O)CN(c2ccc([N+](=O)[O-])cc2)S(=O)(=O)c2ccccc2)cc1` as the compound, how does the inhibition read?
Its inhibition is -17.8%.

For `Clc1ccc2c(NCc3ccco3)ncnc2c1`, which inhibition is on record?
The inhibition was 18.8%.

For `COc1ccc(CN(C)S(=O)(=O)c2nnc(NC(=O)c3cccc(F)c3)s2)cc1OC`, which inhibition is on record?
The inhibition was 44.4%.

Which inhibition does the source give for `CC(C)(C)NC(=O)NC(=O)COC(=O)Cc1c(Cl)cccc1Cl` here?
The inhibition was 1.1%.

Which inhibition does the source give for `Cc1cc(C=C2C(=O)c3ccccc3C2=O)c(C)n1-c1ccccc1` here?
The inhibition was 5.9%.

Which inhibition does the source give for `CC[n+]1c(/C=C/c2ccc(N(C)C)cc2)ccc2ccccc21` here?
The inhibition was 17.2%.

For `COc1cc(OC)cc(C(=O)N[C@H](C(=O)NCc2ccco2)C(C)C)c1`, which inhibition is on record?
The inhibition was 4.8%.

With `CCOc1cccc(/C=N/NC(=S)Nc2ccccc2[N+](=O)[O-])c1O` as the compound, how does the inhibition read?
Its inhibition is 64.7% (active).

For `CC1=NN(C(=O)Cn2ccc([N+](=O)[O-])n2)C(O)(C(F)(F)F)C1` (stereo unspecified), which inhibition is on record?
Its inhibition is 12.1%.

For `Cn1c(N/N=C/c2cc3ccccc3nc2Cl)nc2ccccc21`, which inhibition is on record?
Its inhibition is -51%.

With `COc1ccc(/C(N)=N/OC(=O)c2cccc([N+](=O)[O-])c2C)cc1OC` as the compound, how does the inhibition read?
The inhibition was -8.3%.

For `Cc1cccc(C(=O)NC(=S)Nc2ccc(N3CCOCC3)cc2)c1`, which inhibition is on record?
The inhibition was 7.7%.

For `COc1cc(/C=C2\SC(=O)N(CC(=O)Nc3ccccc3F)C2=O)cc(Cl)c1O`, which inhibition is on record?
The inhibition was 18.4%.

Which inhibition does the source give for `CCOC(=O)CSc1nc(Nc2ccc3c(c2)OCO3)c2ccccc2n1` here?
Its inhibition is 85.7% (active).

For `c1ccc(CNc2nc(NCc3ccccc3)c3ccccc3n2)cc1`, which inhibition is on record?
The inhibition was -4.4%.

Which inhibition does the source give for `Cc1ccc2cccc(OCC(=O)c3cc(C)n(Cc4ccco4)c3C)c2n1` here?
The inhibition was -10.4%.

With `CCc1ccc(-c2nc(CSCC(=O)NCc3ccco3)c(C)o2)cc1` as the compound, how does the inhibition read?
Its inhibition is 50% (active).

Which inhibition does the source give for `CCn1c(=O)c(C(=O)Nc2cnccn2)c(O)c2ccccc21` here?
The inhibition was 18.7%.

For `Cc1ccc(NC(=S)N(C)C)cc1C`, which inhibition is on record?
The inhibition was -14.4%.

With `COc1cc(C(=O)Nc2ccccc2N2CCOCC2)ccc1OCc1c(C)noc1C` as the compound, how does the inhibition read?
The inhibition was 1.5%.

With `COc1ccc(CCNc2oc(COc3ccccc3F)nc2C#N)cc1OC` as the compound, how does the inhibition read?
The inhibition was 9.2%.

With `Cc1nc2ccc(NS(=O)(=O)c3ccc(F)cc3)cc2s1` as the compound, how does the inhibition read?
Its inhibition is 12.4%.

With `COc1ccc(/C=C/C(=O)Nc2ccccc2C(F)(F)F)cc1` as the compound, how does the inhibition read?
The inhibition was -25.4%.

Which inhibition does the source give for `Cc1ccc(-n2c(C)cc(C(=O)COc3cccnc3[N+](=O)[O-])c2C)cc1` here?
The inhibition was 30.3%.

Which inhibition does the source give for `O=C(NC1CCCCC1)C(c1ccc(F)cc1)N(Cc1cccs1)C(=O)CN1C(=O)c2ccccc2S1(=O)=O` (stereo unspecified) here?
Its inhibition is 13.4%.

With `O=C(COc1ccc(Cl)cc1Cl)Nc1ccccc1NS(=O)(=O)c1cccs1` as the compound, how does the inhibition read?
The inhibition was 25.1%.

Which inhibition does the source give for `C=CCc1cccc(/C=N/NC(=O)CNc2ccccc2)c1O` here?
Its inhibition is 17.2%.

For `Cn1c(=O)[nH]c(=O)c2c1nc(NCc1ccccc1)n2Cc1ccc(F)cc1`, which inhibition is on record?
Its inhibition is 16%.

Which inhibition does the source give for `Cc1ccccc1-n1nnnc1SC1CCOC1=O` (stereo unspecified) here?
Its inhibition is 5.6%.

For `O=C(CNc1ccc(F)cc1)N/N=C/c1c(O)ccc2ccccc12`, which inhibition is on record?
Its inhibition is 53.5% (active).

Which inhibition does the source give for `CCc1ccc(N2CN(Cc3ccco3)CNC2=S)cc1` here?
The inhibition was 4.9%.
